Screening results (PubChem)
Compounds with a hit are over-represented: about 1.5% of the library has one in this group of screens.
TrxR1 substrate – substrates of rat thioredoxin reductase 1; purified TrxR1 substrate turnover, NADPH consumption readout; hit rate 0.01% among 390,000; AID 588456; O89049; Potency, µM (top dose mostly 114 µM), without a hit: top-dose activity change, negative = substrate turnover; also: potency is read from the fitted curve at half-maximal effect; nearly all actives have a fitted effect of over 50% in size
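Rat TrxR1, dispensed at 90 nM, was prereduced with 400 uM NADPH (final) for 5 min at ~22 deg C, then incubated with compound 15 min before 400 uM selenite. A first-read NADPH fluorescence drop versus no-compound background flagged substrates.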
TrxR1 inh – rat TrxR1 inhibition. O89049. recombinant rTrxR1, NADPH fluorescence consumption, selenite substrate. Potency, µM (series often up to 114 µM), without a hit: at the highest dose activity change, negative = inhibition, actives largely listed as inhibitors. hit rate 1% among 390,000; also: potency is read from the fitted curve at half-maximal effect; nearly all actives have a fitted effect of over 65% in size
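Rat TrxR1 (90 nM in the dispensed reagent) was pre-reduced with 400 uM NADPH for 5 min at room temperature, then incubated with compound for 15 min. After 400 uM selenite was added, NADPH fluorescence (Ex 340/Em 450 nm) was followed for 8 min.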
Eya2 inh – inhibitors of human Eya2 phosphatase activity | hit rate 0.006% among 330,000 | recombinant Eya2, OMFP fluorescence dephosphorylation (OMFP is methylfluorescein phosphate) | Potency, µM (doses to about 76.9 µM), for the others: top-dose activity, negative = inhibition, usual class: inhibitors | O00167; also: potency is read from the fitted curve at half-maximal effect
Target sequence (O00167 whole entry, looked up): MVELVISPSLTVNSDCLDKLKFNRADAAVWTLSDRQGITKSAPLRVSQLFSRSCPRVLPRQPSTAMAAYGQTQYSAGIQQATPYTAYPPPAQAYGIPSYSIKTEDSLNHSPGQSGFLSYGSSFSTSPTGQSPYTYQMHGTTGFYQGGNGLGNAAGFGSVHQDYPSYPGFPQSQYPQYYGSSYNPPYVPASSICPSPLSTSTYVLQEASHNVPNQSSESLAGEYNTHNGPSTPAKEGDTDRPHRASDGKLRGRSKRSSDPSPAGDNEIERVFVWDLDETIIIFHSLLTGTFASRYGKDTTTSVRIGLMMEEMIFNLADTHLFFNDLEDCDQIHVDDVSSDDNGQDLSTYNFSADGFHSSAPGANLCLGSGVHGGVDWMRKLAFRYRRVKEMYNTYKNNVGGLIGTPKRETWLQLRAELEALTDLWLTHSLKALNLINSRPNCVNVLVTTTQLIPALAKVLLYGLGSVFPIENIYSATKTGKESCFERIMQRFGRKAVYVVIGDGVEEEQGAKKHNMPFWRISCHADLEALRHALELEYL
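Eya2 (0.2 uM) preincubated 10 min at ambient with compound, then OMFP substrate added at 50 uM; 10 min reaction in 50 mM HEPES pH 7.5, 50 mM NaCl, 5 uM MgCl2, 0.05% BSA, 1 mM DTT. Fluorescence read at Ex 485/Em 525 nm.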
Coupling enz – counter-screen for Giardia aldolase inhibitors: coupling enzyme system | coupling enzyme system counterscreen, AmpLite Red fluorescence | activity change, negative = inhibition, % at 58.2 µM, hits read low | AID 2472 | hit rate 0.67% among 290,000; in the data active = activity change below about -30%
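Final compound at 57.5 uM, incubated 10 min at RT with coupling enzyme reagent (glyceraldehyde-3-phosphate), then 20 min with substrate and AmpLite Red detection. Fluorescence read at 525/598 nm; tests interference with the coupling assay, not aldolase inhibition.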
IDH1 R132H inh – human IDH1 R132H inhibition; O75874; IDH1-R132H enzyme, NADPH consumption, diaphorase/resazurin fluorescence; Potency, µM (doses to about 76.6 µM), for inactives: at the top dose activity change, negative = inhibition, hits mostly inhibitors; hit rate 0.093% among 390,000; AID 602179; also: potency is read from the fitted curve at half-maximal effect; nearly all actives have a fitted effect of over 65% in size
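IDH1-R132H (0.5 ug/mL dispensed) in pH 7.5 Tris buffer was preincubated 30 min with compound, then given a substrate mix of 0.016 mM NADPH and 2 mM alpha-KG for 80 min at room temperature; remaining NADPH was read by diaphorase/resazurin fluorescence.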
An asterisk follows results filed as active; u = inconclusive; x = not tested or not shown; [ ] = dose if it differs, or a comment. Unless noted, calls follow the shape of the dose curve; as a rule, active = well fitted curve in the direction sought with a large enough effect; inconclusive = small, poorly fitted or top-dose-only effect, or another doubt; inactive = no such curve, though single readings can be large; an effect the other way counts as inactive or inconclusive. % is scaled to controls: 0 for no effect and ±100 for the full control effect.

SMILES	TrxR1 substrate	TrxR1 inh	Eya2 inh	Coupling enz	IDH1 R132H inh
O=C(O)c1ccccc1-c1ccc(/C=C2\SC(=O)N(c3ccccc3)C2=O)o1	-8%	-26%	3%	9	-2%
CC1=C(/C=C/C(C)=C/C=C/C(C)=C/CO)C(C)(C)CCC1	0%	50µM*	x	1	-14%
CCc1ccc(OCCCCn2c(CCNC(=O)C3CCCCC3)nc3ccccc32)cc1	3%[0.0914 µM]	-1%	x	x	x
CCn1c(=S)[nH]c2ccccc21	529%	89µM*	1%	-1	6%
Fc1ccccc1-c1ccc(-c2nc3ccc(Cl)cn3c2Nc2ccc(Cl)cc2)o1	3%	25µM*	x	x	x
Cc1ccc(C(=S)NCS(=O)(=O)c2ccc(C)cc2)cc1	9%	u	8%	1	7%
O=C(Oc1oc(-c2ccco2)nc1C=Nc1ccccc1)c1ccoc1	10%	3.5µM*	15%	-3	-5%
CN(C)/[N+]([O-])=N/Oc1ccc([N+](=O)[O-])cc1C(F)(F)F	4%[0.457 µM]	17%	x	x	x
Cn1c(=O)c2cc(NCc3ccccc3)nnc2n(C)c1=O	-11%	-18%	-6%[15.4 µM]	-59*	4%
CC(C)[C@H](NC(=O)c1ccc(Cl)cc1)C(=O)OCC(=O)N1CCN(c2ccccc2)CC1	2%	32µM*	5%	x	2%
O=C(CCN1C(=O)/C(=C/c2ccco2)SC1=S)Nc1ccc(O)cc1C(=O)O	-1%[57.1 µM]	u	4%	0	1%
Cc1ccc(-c2nc(CS(=O)CC(=O)N3CCN(c4ccc(F)cc4)CC3)c(C)o2)cc1 (centres undefined)	7%	u	-1%	x	13%
Cc1ccccc1NC1=CC(=O)CC(C)(C)C1	-7%	-3%	-10%	-5	-1%
CC1Cc2ccccc2C[N+]1(C)CC(=O)c1ccc(I)cc1 (centres undefined)	-3%	-8%	x	x	x
Cc1ccccc1NCC(=O)N=Nc1c(O)[nH]c2ccc([N+](=O)[O-])cc12	-1%[57.1 µM]	7%[57.1 µM]	-21%	-4	4%
O=C1NC(=O)/C(=C\c2ccc(N3CCOCC3)o2)N1	-22%	8.9µM*	-1%	-5	-1%
COc1ccc(OC)c(C2OCCC=CC2C)c1 (centres undefined)	x	x	x	3	x
COc1ccc(C(NC(=O)/C=C/c2ccco2)c2ccc(OC)c(OC)c2)cc1 (centres undefined)	-8%	50µM*	-1%	1	-6%
FC(F)(F)C(F)(F)C(F)(F)c1nc2ccccc2[nH]1	4%	2%	x	x	x
CC1CCCCC1NC(=O)COC(=O)c1c2c(nc3ccccc13)/C(=C\c1ccco1)CC2 (centres undefined)	-2%	14µM*	x	x	-4%
O=C1CCCC2=C1C(c1ccncc1)Nc1ccccc1N2 (centres undefined)	-10%	5%[57.1 µM]	5%	1	4%
CNCc1nc(-c2ccc[nH]2)c2cc(Cl)ccc2n1	-5%[0.0914 µM]	-15%	x	x	x
COC(=O)N1C(c2ccccc2)=Cc2ccccc2C1CC(C)=O (centres undefined)	x	x	x	0	x
CCOc1ccc(NC(=S)NC(=O)/C=C/c2ccco2)cc1	10%[57.1 µM]	-8%[57.1 µM]	9%	0	3%
CCCCCCCCCCCCC/C=C/C(O)C(COP(=O)(O)OCCN)NC(=O)CCCCCCCCCCCCCCCCC (centres undefined)	x	x	x	1	x
SMILES	TrxR1 substrate	TrxR1 inh	Eya2 inh	Coupling enz	IDH1 R132H inh
C=CCOC(=O)N[C@@H](CC(C)C)/C(C(=O)OC)=C(\C)NCc1ccccc1	x	x	x	0	x
O=C(CSc1ccc(-c2ccco2)nn1)c1ccccc1	-6%	28µM*	5%	2	3%
COC(=O)C1=C(C)N=c2s/c(=C3\C(=O)Nc4ccccc43)c(=O)n2C1c1ccccc1 (centres undefined)	x	x	2%	3	x
CCOC(=O)C1=C(Cc2ccc(Cl)cc2)C(=O)c2ccccc2C1=O	6%	10µM*	-14%	-37*	24%
CC(C)Cn1c(SCC(=O)Nc2cccnc2Cl)nnc1-c1ccco1	3%	50µM*	1%	x	6%
COc1ccc(-c2cc(C(=O)N/N=C/c3cc(OC)c(OC)cc3OC)c3ccccc3n2)cc1	5%[57.1 µM]	2%[57.1 µM]	x	x	-4%
O=[N+]([O-])c1cc(S(=O)(=O)NCCN2CCOCC2)ccc1Sc1nnnn1-c1ccccc1	-4%	20µM*	-3%	-19	2%
CSCC[C@H](NC(=O)[C@H](CCCN=C(N)N)NC(=O)[C@@H]1CCCN1C(=O)[C@H](Cc1ccccc1)NC(=O)[C@H](C)NC(=O)[C@H](CC(C)C)NC(=O)[C@H](Cc1ccc(O)cc1)NC(=O)[C@H](CC(N)=O)NC(=O)[C@@H](N)CCSC)C(N)=O	x	x	x	1	x
CCCCn1c(SCC(N)=O)nc2ccc(N3CCOCC3)cc2c1=O	49%	-4%	-1%	-40*	-2%
Cc1cc(-c2ccc(N=Nc3ccc4c(S(=O)(=O)O)cc(S(=O)(=O)O)c(N)c4c3O)c(C)c2)ccc1N=Nc1ccc2c(S(=O)(=O)O)cc(S(=O)(=O)O)c(N)c2c1O	x	x	x	-38*	x
C[C@H]1Cc2c(-c3ccccc3)nc3c(c2CO1)CN(C(=O)NCc1ccco1)CC3	x	x	x	-3	x
C[C@@H]1[C@H](c2ccccc2)OCCS(=O)(=O)N1Cc1cccc(C(F)(F)F)c1	-3%	18%	x	x	x
Clc1ccccc1CSc1nnc(-c2cccnc2)n1Cc1ccco1	1%	25µM*	-1%	3	-1%
CN(CCC#N)c1ccc(/C=C/c2ccnc3ccccc23)cc1	-8%	-14%	x	x	x
CC(C)CCOc1ccc(N)cc1	x	x	x	-6	x
CC(=O)O[C@@H]1[C@@H](O)CN[C@@H]1Cc1ccccc1	-8%	40µM*	x	-1	x
CCOc1ccc(N=C/C=C/c2ccccc2)c(O)c1	-1%	-18%	-5%	-32*	3%
